We go through 39 compounds from PubChem BioAssay (NCI).

Structures are written as SMILES. About 83,000 compounds went through this panel and 20% of them were active in at least one assay; those are over-represented in the sample as a whole.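 Negative percent growth values reflect cell death: -40 means 40% of the cells present at the start died, and -100 means all died.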 Unmarked numbers belong to inactive results. Active and inactive are the calls of the source. Rule for the calls: active = growth percent below 10; inactive = the rest.

The test system of the assay is HL-60(TB) leukemia. Description: NCI-60 one-dose screen, 48 h (100 = growth as untreated, 0 = no growth, -100 = all killed). Conditions: 10 µM unless noted.
Turning to `O=C(NNC(=O)N1c2ccccc2C=Cc2ccccc21)c1ccc2ccccc2c1`, the growth was 90%.
The figure for `CC1=C2[C@@H](CC1)[C@]1(C)O[C@@](C3CC3)(C[C@H]1OC(=O)CO)[C@H]2OC(=O)/C=C/c1ccccc1` is 92.6%; for `CN(C)c1ccc(Nc2c3ccccc3nc3cc(NC(=O)CCN4CCCC4)ccc23)cc1` it is -57.9% (active).
Consider `COc1ccc(OCC(CO)N2CCN(c3ccccc3)CC2)cc1` (centres undefined), for which the growth is 123%.
Regarding `c1ccc2nc(N3CCOCC3)c(N3CCCCC3)nc2c1`, the growth was 98.9%.
As for `N#CSc1cc(S(N)(=O)=O)ccc1N`, the figure is 81.2%; as for `O=S(=O)(NCCNc1cc(-c2cn(-c3ccccc3)nc2-c2ccccc2)ccn1)c1ccc(F)cc1`, 69.9%.
`COCCOc1cc2ncnc(N3CCN(c4ncc(S(=O)(=O)N5CCCCC5)cn4)CC3)c2cc1OCCOC`: the growth was 100%.
For the compound `Nc1c(CNCc2nnn(Cc3ccccc3)c2N)nnn1Cc1ccccc1`, the growth was 103%.
As for `O=[N+]([O-])c1ccc(NC(c2ccccc2)c2ccc3cccnc3c2O)cc1` (centres undefined), the growth is -9.64% (active).
Consider `COc1ccc(C(O)c2cc3c(N)c(C(=O)Nc4cccc(Cl)c4)sc3nc2C)cc1` (centres undefined), for which the growth is 0.332% (active).
Turning to `COc1cc2c(cc1-c1c(C)noc1C)ncc1nc(C3CCC(F)(F)CC3)n(C3CCC(OC(F)F)CC3)c12` (centres undefined), the growth is 7.4% (active).
Consider `CC(C)(C)CC(C)(C)N(CSc1ccc(Cl)cc1)CSc1ccc(Cl)cc1`, for which the growth is -35.3% (active).
In the case of `O=C1/C(=C\c2cccc(OCCCCCOc3ccc(Cl)cc3)c2)N=C2SCCCN12`, the growth is 36%.
Consider `O=C(Nc1cc(Cl)cc2c1-c1ccc(Cl)cc1C2O)C(Cl)Cl` (centres undefined), for which the growth is 76.2%.
Regarding `O=c1onc(-c2ccccc2)c2ccccc12`, the growth is 86.8%.
The figure for `CCCCCCCCN(CCCCCCCC)CCCCCCNc1cc(OC)cc2cccnc12` is 83.6%; for `O=Nc1c(-c2c(O)[nH]c3ncccc23)[nH]c2ccccc12` it is 125%; for `Cc1cc(O[C@@H]2O[C@@H](C)[C@H](O)[C@@H](O)[C@H]2O)c2c3c(c(O[C@@H]4O[C@@H](C)[C@H](O)[C@@H](O)[C@H]4O)cc2c1)C(=O)c1c(O)cccc1C3=O` it is 64.9%.
`Clc1ccc(/C=C2\CCCC3C2=Nc2ccccc2NC3c2ccc(Cl)cc2)cc1` (centres undefined): the growth was 73.9%.
As for `CCN1CCN(c2nc3ccccc3c3c(=O)c4cc(F)ccc4sc23)CC1`, the figure is 104%.
As for `O=C(NCN1C(=O)c2cccc3cccc(c23)C1=O)N1CCC(Cc2ccccc2)CC1`, the growth was 96.1%.
Consider `COc1cccc(CCN2C(=O)CCC3=C2CCC3=O)c1`, for which the growth was 99.9%.
As to `CCc1ccc(Oc2c(-c3ccc(OCCc4cccc(C(F)(F)F)c4)cc3O)n[nH]c2C(F)(F)F)cc1`, the growth was 50.9%.
As for `COc1ccc(OC)c(C(=O)Nc2cccc(-c3cc(=O)c4ccccc4o3)c2)c1`, the figure is 89.4%; as for `CCCCCCCCCCCCCC1=NC(C)(C)CN1C(C)C`, -66.7% (active).
As to `CCC(c1ccc(O)cc1)C(CC)c1ccc(O)c(F)c1` (centres undefined), the growth is 56.1%.
`CC(C)C1=C[C@@]23CC[C@@H]4[C@](C)(CCC[C@@]4(C)C(=O)OCC#CCN4CCCC4)[C@H]2C[C@@H]1[C@H]1C(=O)OC(=O)[C@H]13`: the growth was 95.7%.
Turning to `C/C(=N/O)c1ccc(NC(=O)Cn2nc(-c3ccc(Cl)cc3)nc2N)cc1`, the growth was 94.7%.
Turning to `CCN(CC)CCNC(=O)c1c(C)[nH]c(/C=C2\C(=O)Nc3ccc(F)cc32)c1C`, the growth was -23% (active).
Take `Clc1ccc2c(NCCCN3CCN(c4nc(-n5ccnc5)nc5ccccc45)CC3)ccnc2c1`: the growth was 52.7%.
Consider `O=[N+]([O-])c1ccc2c(c1)S(=O)c1cc([N+](=O)[O-])ccc1N2`, for which the growth is 109%.
For the compound `C#CCOc1cccc(-c2ncnc3cc(NC(=O)C=C)ccc23)c1`, the growth was 16.9%.
For the compound `N#C/C(=C\c1ccc(C(F)(F)F)cc1)c1cc2ccccc2[nH]1`, the growth is 89.3%.
As for `CCCCc1nc(Cl)c(CO)n1Cc1ccc(-c2ccccc2-c2nn[nH]n2)cc1`, the growth was 110%.
Take `OC(c1cc(C23CC4CC(CC(C4)C2)C3)nc2c(Cl)cc(Cl)cc12)C1CCCCN1` (centres undefined): the growth is -47.7% (active).
As for `COCC(=O)NNc1[nH]c(-c2ccc(OC)cc2)cc1C#N`, the figure is 6.53% (active); as for `O=C(Nc1ccccc1)c1cc(Cl)ccc1O`, 29.6%; as for `O=C1C=C(c2ccccc2)C(O)(c2ccccc2)C1` (centres undefined), 85.2%.
